{"source": "ChEMBL document CHEMBL3988442", "about": "“University of Dundee, Small-Polar-MMV Screening Library” (2021)", "note": "Hit rate of the full screen: of about 48,000 compounds, about 13,000 (27%) showed an effect of 50% or more. The list shows a part of the results."}
{"system": "Wolbachia pipientis", "experiment": "Anti-Wolbachia Cell-Based Screen", "assay_type": "functional", "parameters": "scale not given: in the data most compounds retested in dose-response had high values", "conditions": "5 µM", "units": {"Percent Effect": "%"}}
{"smiles": "CN(C)C(=O)Cn1ccc2cc(NC(=O)N3CCOCC3)ccc21", "Percent Effect": -7.307}
{"smiles": "O=C(NCCCNC(=O)c1ccc(F)cc1F)c1cccc(O)c1", "Percent Effect": 113.1}
{"smiles": "CC(C)c1cnc(CN2CCCC(c3ccn[nH]3)C2)o1", "note": "(configuration not stated)", "Percent Effect": -28.34}
{"smiles": "CN(CC(N)=O)CC(=O)N(C1=CCCCC1)C1CC1", "Percent Effect": -2.779}
{"smiles": "O=C(NCc1cccnc1N1CCCCC1)c1ccc2cc[nH]c2c1", "Percent Effect": 88.22}
{"smiles": "COC(=O)CNC(=O)CC1COc2ccc(C(=O)N(C)C)cc2N1C", "note": "(configuration not stated)", "Percent Effect": -21.78}
{"smiles": "Cn1cccc1C(=O)N1CCC2(CCCN(CC3CC3)C2=O)C1", "note": "(configuration not stated)", "Percent Effect": 2.832}
{"smiles": "O=C(NCCc1nc(C2CC2)no1)[C@H]1CNC[C@H](C(=O)N2CCCC2)C1", "Percent Effect": 183.5}
{"smiles": "Cc1cnn(C2CCCN(C(=O)c3cc(-c4ccco4)[nH]n3)C2)c1", "note": "(configuration not stated)", "Percent Effect": 10.35}
{"smiles": "CC(C)N1CCN(C(=O)Nc2cnn(CC(N)=O)c2)CC1", "Percent Effect": 2.959}
{"smiles": "CN1CC2(COCCN(C(=O)c3ccco3)C2)OCC1=O", "note": "(configuration not stated)", "Percent Effect": -13.58}
{"smiles": "O=c1cc(CN2CCCC2)nc2n1CCCN(Cc1ccoc1)C2", "Percent Effect": 85.96}
{"smiles": "CCCc1c(C(=O)NC2CCCC2)nnn1-c1ccc(OC)cc1", "Percent Effect": 0.3347}
{"smiles": "Cc1cnc(NC2CCc3c(ccc(=O)n3C)C2)nc1", "note": "(configuration not stated)", "Percent Effect": 9.132}
{"smiles": "CN1CCN(Cc2ccncc2)C(=O)C12CCN(c1nccs1)CC2.O=C(O)C(F)(F)F.O=C(O)C(F)(F)F", "Percent Effect": -19.3}
{"smiles": "Cc1nc(NCCc2noc(C3CCCO3)n2)c2sccc2n1", "note": "(configuration not stated)", "Percent Effect": 194.7}
{"smiles": "NC(=O)CN1CCCC(C(=O)N2CCC(Oc3ncccn3)CC2)C1", "note": "(configuration not stated)", "Percent Effect": -4.684}
{"smiles": "Cc1nc(N2CCN(C)CC2)ncc1C(=O)N1CCN(C)CC1", "Percent Effect": 120.1}
{"smiles": "CC(=O)NCCc1cc(N2CCN(C(C)=O)CC2)nc(C2CC2)n1", "Percent Effect": -7.517}
{"smiles": "Cc1nc[nH]c1C(=O)N1CCC2(CN(C)C(=O)O2)C1", "note": "(configuration not stated)", "Percent Effect": -7.833}
{"smiles": "COc1ncccc1NC(=O)N1CCCC(CNC(=O)OC(C)(C)C)C1", "note": "(configuration not stated)", "Percent Effect": 1.374}
{"smiles": "Cc1cnn(CC2CCCN2C(=O)Cc2c(C)noc2Cl)c1", "note": "(configuration not stated)", "Percent Effect": 116}
{"smiles": "Cc1cnn(CC2CN(Cc3nc(N)c4ccccc4n3)CCO2)c1", "note": "(configuration not stated)", "Percent Effect": 9.564}
{"smiles": "CCn1cc(NC(=O)C2CCN(CCOC(C)C)CC2)cn1", "Percent Effect": -5.388}
{"smiles": "N#CCCN(CC1CC1)S(=O)(=O)c1cccc(Cl)c1", "Percent Effect": -14.4}
{"smiles": "O=C(CCNC(=O)c1ccccc1F)NCCNc1cccnc1", "Percent Effect": 5.027}
{"smiles": "COc1cccc(C(O)CN2CCN(C(=O)CCC(C)C)CC2)c1", "note": "(configuration not stated)", "Percent Effect": -9.64}
{"smiles": "c1cnn(CC2CN(Cc3nnc(C4CC4)o3)CCO2)c1", "note": "(configuration not stated)", "Percent Effect": 144.3}
{"smiles": "CC(C)c1nc(CN(C)C(=O)Cn2nc3ccccc3n2)no1", "Percent Effect": -13.5}
{"smiles": "OC(CN1CCCCCCC1)c1ccc(F)cc1", "note": "(configuration not stated)", "Percent Effect": -2.886}
{"smiles": "O=C(NCc1cccnc1)[C@@H]1C[C@H]2[C@H](CCN2c2ncccn2)O1.O=C(O)C(F)(F)F.O=C(O)C(F)(F)F", "Percent Effect": -20.81}
{"smiles": "O=C(CNCCn1cccn1)NCC1(c2ccccc2)CCC1", "Percent Effect": 123.8}
{"smiles": "CCCN1CC(C(=O)Nc2ccccn2)CC1=O", "note": "(configuration not stated)", "Percent Effect": -15.01}
{"smiles": "CC(C(=O)NCC(C)(C)c1ccc2c(c1)OCCO2)n1cncn1", "note": "(configuration not stated)", "Percent Effect": 97.81}
{"smiles": "O=C(NCc1cccs1)c1nc2c(o1)CN(c1ncccn1)C2", "Percent Effect": 0.5771}
{"smiles": "O=C(NCc1ccccc1F)NC1CCCN(c2ncccn2)C1", "note": "(configuration not stated)", "Percent Effect": 7.135}
{"smiles": "CCN(c1ccccc1)S(=O)(=O)c1cc(C(=O)O)cc2c1CCC2", "Percent Effect": 1.015}
{"smiles": "O=C(C1CCOc2ccccc21)N1CCOc2ccc(F)cc21", "note": "(configuration not stated)", "Percent Effect": 2.761}
{"smiles": "O=C(CCC1CCN(C(=O)c2cnco2)CC1)NCc1cccc(Cl)c1", "Percent Effect": 11.71}
{"smiles": "Cc1cnn(CC2CCCN2C(=O)c2cnc(-c3ccco3)s2)c1", "note": "(configuration not stated)", "Percent Effect": 107.8}
{"smiles": "O=C(NCc1cc[nH]n1)N1CCCC(N2CCCC2)C1", "note": "(configuration not stated)", "Percent Effect": 111.7}
{"smiles": "COc1ccccc1CNC(=O)C1=NN(c2ccc(C)cc2)C(=O)CN1", "Percent Effect": 1.348}
{"smiles": "COc1ccc(NC(=O)CNc2cccc3c2CCCC3)c(OC)c1", "Percent Effect": -2.331}
{"smiles": "Cc1noc(C)c1CC(=O)N1CCCC(Cn2ccnc2C)C1", "note": "(configuration not stated)", "Percent Effect": 108.2}
{"smiles": "O=C(NCC1CC1)C1=NOC2(CCN(Cc3ccsc3)C2)C1", "note": "(configuration not stated)", "Percent Effect": -10.07}
{"smiles": "CCC(C)NC(=O)Cc1c(C)nc2c(c1C)c(=O)[nH]n2C", "note": "(configuration not stated)", "Percent Effect": -5.261}
{"smiles": "Cc1ccc(C(=O)N2CCC(n3cc(CO)nn3)CC2)cn1", "Percent Effect": 1.663}
{"smiles": "COCC(=O)N1CCC2(CCC(C(=O)N3CCCC3)O2)CC1", "note": "(configuration not stated)", "Percent Effect": -11.51}
{"smiles": "O=C(c1ccnnc1)N1C[C@@H]2CC[C@H](Oc3cccc(F)c3)[C@@H]2C1", "Percent Effect": -13.73}
{"smiles": "CC(C)n1cc(CN2CCCN(C(=O)C3CCCN3C)CC2)cn1", "note": "(configuration not stated)", "Percent Effect": 115.6}
{"smiles": "CCC(C(=O)NCc1ccncc1)N(c1ccc(OC)cc1)S(C)(=O)=O", "note": "(configuration not stated)", "Percent Effect": -7.147}
{"smiles": "COc1ccc(F)cc1C(C(=O)O)N1CCSCC1", "note": "(configuration not stated)", "Percent Effect": -3.942}
{"smiles": "CCn1cc(-c2cc(C(F)(F)F)n(CCCN)n2)cn1", "Percent Effect": 69.39}
{"smiles": "Cc1nccc(N2C[C@@H](CN3CCCC3)[C@@H](CO)C2)n1", "Percent Effect": 109.4}
{"smiles": "Cc1noc(C)c1NC(=O)Cn1cc(Br)ccc1=O", "Percent Effect": -4.213}
{"smiles": "Cc1cc(C(=O)NCC(C)C)c2c(C3CCCN3)noc2n1", "note": "(configuration not stated)", "Percent Effect": 114.1}
{"smiles": "Cc1cccc(CN2CC3(CCN(C(N)=O)CC3)OCC2=O)n1", "Percent Effect": 101.1}
{"smiles": "Cc1ccc(CN2CC[C@H]3OCC[C@@H](C(=O)NCC4CC4)[C@@H]3C2)o1", "Percent Effect": -3.1}
{"smiles": "O=C(c1cccc(F)c1)N(CCCO)S(=O)(=O)c1cccs1", "Percent Effect": -5.785}
{"smiles": "c1cc(-c2noc(-c3cc(C4CC4)[nH]n3)n2)cc(N2CCCCC2)n1", "Percent Effect": -19.77}
{"smiles": "CCN(CC)CCC(=O)N1CCc2c(nc(N(C)C)nc2N(C)C)C1", "Percent Effect": -0.6304}
{"smiles": "c1ccc(-n2cc(CN3CCCC(Cn4cncn4)C3)nn2)cc1", "note": "(configuration not stated)", "Percent Effect": 6.927}
{"smiles": "O=C(NCC(CO)Cc1cccc(OC(F)(F)F)c1)c1cnccn1", "note": "(configuration not stated)", "Percent Effect": 103}
{"smiles": "Cc1ccc(CN2Cc3nnn(C)c3C(COCCN(C)C)C2)s1.O=C(O)C(F)(F)F.O=C(O)C(F)(F)F", "note": "(configuration not stated)", "Percent Effect": 3.026}
{"smiles": "O=C(NCc1ccccc1CN1CCCC1)Nc1nncs1", "Percent Effect": 6.886}
{"smiles": "O=C(Nc1cnc(N2CCOCC2)nc1)c1ccc(C(F)(F)F)cc1", "Percent Effect": -14.92}
{"smiles": "CCn1cc2c(n1)CN(Cc1ccc(F)cc1)CC2COCC1CC1.O=C(O)C(F)(F)F", "note": "(configuration not stated)", "Percent Effect": -4.171}
{"smiles": "O=C1CC2(CCN(Cc3ncc[nH]3)CC2)CN1Cc1ccc(Cl)cc1", "Percent Effect": 9.235}
{"smiles": "O=C(Nc1cccnc1)Nc1ccn(CC(F)F)n1", "Percent Effect": -6.683}
{"smiles": "CC(CCCC(C)(C)O)Nc1ccc(-c2nccn2C)nn1", "note": "(configuration not stated)", "Percent Effect": 6.201}
{"smiles": "Cn1cc(N2CCC(NC(=O)c3ccccc3Cl)C2=O)cn1", "note": "(configuration not stated)", "Percent Effect": -3.21}
{"smiles": "CC(=O)N1CCC(c2nnc3ccc(C(=O)NCC(C)C)cn23)C1", "note": "(configuration not stated)", "Percent Effect": -18.5}
{"smiles": "COCCCNC(=O)Cc1cc(-c2ccccc2)on1", "Percent Effect": -3.078}
{"smiles": "COc1cccc(-c2cc(NCc3cscn3)n(C)n2)c1", "Percent Effect": -6.796}
{"smiles": "COCCNC(=O)c1nc2c(s1)CCCN2Cc1ccccc1", "Percent Effect": 6.623}
{"smiles": "CC(C)c1ncc2c(n1)CN(Cc1nc(-c3ccccn3)no1)CC2", "Percent Effect": 114.4}
{"smiles": "Cc1nc(CC(C)C)sc1C(=O)N1CCC1", "Percent Effect": -0.1519}
{"smiles": "COc1ccc(S(=O)(=O)Cc2noc(CC(C)C)n2)cc1", "Percent Effect": -2.844}
{"smiles": "C[C@H]1CN(c2ccccn2)C[C@@]12CCN(Cc1cccnc1)C2=O.O=C(O)C(F)(F)F.O=C(O)C(F)(F)F", "Percent Effect": 111.4}
{"smiles": "CN(C)C(=O)NCc1ncn2c1CN(Cc1cccs1)CCC2.O=C(O)C(F)(F)F.O=C(O)C(F)(F)F", "Percent Effect": 0.9692}
{"smiles": "CCN(CC1CCOC1)C(=O)c1cc(Cl)c2c(c1)OCO2", "note": "(configuration not stated)", "Percent Effect": -2.452}
{"smiles": "CC(=O)N1CCC(Oc2ccc(C#N)cn2)CC1", "Percent Effect": -7.335}
{"smiles": "Cc1ccc(Cl)cc1NC(=O)Cn1cc(C(=O)O)ccc1=O", "Percent Effect": 11.02}
{"smiles": "CN(C)CCn1c2c(ccc1=O)CC(NC(=O)c1cnccn1)CC2.O=C(O)C(F)(F)F", "note": "(configuration not stated)", "Percent Effect": 97.98}
{"smiles": "CN(C)S(=O)(=O)N1CC[C@]2(C[C@@H](OCc3ccccn3)CO2)C1.O=C(O)C(F)(F)F", "Percent Effect": -10.12}
{"smiles": "CCn1cc(NC(=O)C2CCN(Cc3noc(C(C)C)n3)CC2)cn1", "Percent Effect": 3.174}
{"smiles": "CC1=N[C@@]2(CC[C@@H]3CN(CC4CC4)C[C@@H]32)C(=O)N1CC(C)C.O=C(O)C(F)(F)F", "Percent Effect": -11.12}
{"smiles": "Cn1cc(CN2CCn3cc(CNC(=O)C4CCC4)nc3C2)cn1.O=C(O)C(F)(F)F", "Percent Effect": 18.03}
{"smiles": "CN(Cc1cc2n(n1)CCNC2)Cc1noc(C2CCC2)n1", "Percent Effect": -1.079}
{"smiles": "CC(C)N(C)Cc1cn2c(n1)CN(C(=O)Cc1ccsc1)CC2.O=C(O)C(F)(F)F", "Percent Effect": -0.9088}
{"smiles": "CCc1nnc2n1CCN(C(=O)c1ccc(C(F)(F)F)nc1C)C2", "Percent Effect": 5.32}
{"smiles": "O=C(CC1CC1)N1CCC2(CCCN(CCOc3ccccc3)C2)C1.O=C(O)C(F)(F)F", "note": "(configuration not stated)", "Percent Effect": 117.3}
{"smiles": "CS(=O)(=O)N1CCCc2sc(C(=O)NC3CC3)nc21", "Percent Effect": -1.89}
{"smiles": "CCc1cc(C(=O)N2CCCC(c3cc(=O)nc4n3CCC4)C2)no1", "note": "(configuration not stated)", "Percent Effect": 113.8}
{"smiles": "Cc1ccc(C(NC(=O)CN2CCc3c(ncn3C)C2)C2CC2)cc1", "note": "(configuration not stated)", "Percent Effect": 0.6431}
{"smiles": "CSc1ccccc1CC1CCCS(=O)(=O)C1", "note": "(configuration not stated)", "Percent Effect": -14.28}
{"smiles": "CCc1nc(CC)n(CC(=O)N(C)Cc2ccc(F)cc2)n1", "Percent Effect": -4.811}
